Laboratory results as given in PubChem BioAssay AID1240 (Sanford-Burnham Center for Chemical Genomics, 2008).
Hit rate of the full screen: of about 50,000 compounds, about 800 (1.6%) showed an effect of 50% or more. For the sample, strong results were picked, then their nearest neighbours and some compounds at random.

The compounds below were run against Bcl-2-like protein 10 (Homo sapiens) (UniProt Q9HD36) (assay: TR3 peptide-Bcl-B binding displacers, biochemical primary FP assay, phenotype converters (AID 1240;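 further: 0% = Bcl-B with tracer peptide and DMSO and 100% = tracer peptide lacking Bcl-B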)). Conditions: GST-Bcl-B / FITC-TR3 peptide fluorescence polarization; stronger effect = higher value; compound at 3.75 mg/L.
Bcl-2-like protein 10 (Homo sapiens), sequence (Q9HD36 whole entry, looked up): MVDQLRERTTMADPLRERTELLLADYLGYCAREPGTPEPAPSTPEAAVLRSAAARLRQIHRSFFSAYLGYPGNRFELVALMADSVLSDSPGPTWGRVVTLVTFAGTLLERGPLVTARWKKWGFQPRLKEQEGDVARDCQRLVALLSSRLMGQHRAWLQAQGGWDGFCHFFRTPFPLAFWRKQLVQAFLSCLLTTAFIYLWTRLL

Compound | displacement [%]
C=CCN1C(=O)/C(=C\c2cccc(OCc3cccc4ccccc34)c2)SC1=S | 15.9
Cc1cccc(C(=O)O/N=C(\N)c2ccc(Br)cc2)c1 | -0.6
COc1ccc(CC(=O)Nc2cccc(NC(=O)c3cccc(Cl)c3)c2)cc1OC | -0.7
CN(C)c1ccc(/C=C/C=C2/SC(N)=NC2=O)cc1 | -17.2
N/C(=N/c1nc2ccccc2o1)NC(=O)c1sc2ccccc2c1Cl | 51.6
COc1cccc(OC)c1C(=O)NCc1ccc(C)cc1 | 2.7
CCOc1cc(C2C(C(=O)OC)=C(C)NC(C)=C2C(=O)OC)ccc1O | 0.1
O=C(/C=C/c1ccc(-c2cccc([N+](=O)[O-])c2)o1)c1ccco1 | 79.3
O=C(Nc1ccc(-c2nc3cc(Cl)cc(Cl)c3o2)cc1)c1cccc([N+](=O)[O-])c1 | 62.7
CC(C)(C)c1cc(C(=O)N/N=C\c2ccc(Cl)cc2)n[nH]1 | -5.3
Fc1ccc(-c2ccc(/C=N/n3cnnc3)o2)cc1 | 7.8
O=C1OC(/C=C/c2ccccc2)=NC/1=C/c1cccc([N+](=O)[O-])c1 | 98.4
Cc1ccc(C(=O)N2C(C)CCCC2C)cc1[N+](=O)[O-] (centres undefined) | -4
CC(C)NC(=O)C1CC1(c1ccccc1)c1ccccc1 (centres undefined) | 4.7
N#Cc1c(NCc2ccccc2)ncc2c1Nc1ccccc1C2 | 112
COc1ccc(C2=N/C(=C\N(C)C)C(=O)O2)cc1 | -9
CC(C)(C)OC(=O)COc1ccc2cc(-c3nc4ccccc4s3)c(=O)oc2c1 | 92
Cc1cccc(C(=O)Oc2ccc(/C=C3/N=C(c4ccccc4)OC3=O)cc2)c1 | 0.5
O=C1c2ccccc2C(=O)c2c(NCCO)ccc(NCCO)c21 | 46.4
O=C1NC(=O)N(c2ccc(Cl)cc2)C(=O)/C1=C/c1ccc(O)c(Br)c1 | -8.4
COC(=O)c1ccc(N/C=C\C(=O)c2ccc3c(c2)OCO3)cc1 | 23.7
C=CCn1c(=S)[nH]c2sc3c(c2c1=O)CCc1ccccc1-3 | -4.7
O=C1OC(c2ccc(Cl)cc2)=C/C1=C\c1ccc2c(c1)OCO2 | -19.4

Compound | displacement [%]
COc1ccc(/C=C2\SC(=S)N(CCCC(=O)Nc3c(C)n(C)n(-c4ccccc4)c3=O)C2=O)cc1 | 120
O=C(/C=C/c1ccc(-c2ccc(Cl)cc2Cl)o1)Nc1ccc(N2CCOCC2)cc1 | 83
CCCC1=NN2C(=N)/C(=C/c3ccc(OCc4ccc(F)cc4)c(OCC)c3)C(=O)N=C2S1 | -6.7
COc1ccc(N2C(=O)NC(=O)/C(=C/c3ccc(-c4ccc(C(=O)O)cc4)o3)C2=O)cc1 | -10.9
CCCCCCOc1ccc(N2C(=O)CC(NCc3ccc(OC)cc3)C2=O)cc1 (centres undefined) | 4.5
Cc1cc(C)c2[nH]c(O)c(N=NC(=O)c3cccc([N+](=O)[O-])c3)c2c1 | -0.6
COc1cccc(N2C(=O)NC(=O)/C(=C/C=C/c3ccco3)C2=O)c1 | -47.4
COc1ccc(Cl)cc1/C=C1/C(=O)NN(c2cccc(Br)c2)C1=O | -1.3
COCCCNC(=O)CN(c1cccc([N+](=O)[O-])c1)S(=O)(=O)c1ccccc1 | 11.1
O=C(c1ccc(-c2ccccc2)cc1)N1CCN(Cc2ccc3c(c2)OCO3)CC1 | -1.6
CCOC(=O)c1ccc(N/C=C/C(=O)c2cccs2)cc1 | 14.1
Brc1ccc(C=NN2CCN(Cc3ccccc3)CC2)cc1 | -17.6
N#Cc1ccccc1N=C1CCCN1Cc1ccccc1 | 17.4
O=C(Cn1c(-c2ccccc2)c[n+]2ccsc12)c1ccc([N+](=O)[O-])cc1 | 13.8
Cc1ccc(N2C(=O)C(Cl)=C(Nc3ccccc3F)C2=O)c(C)c1 | 71.5
CC(=O)c1cccc(NC(=O)/C(=C\c2cccnc2)NC(=O)c2ccccc2)c1 | -5.3
COc1ccc(C2CC(=O)C3=C(C2)Nc2ccccc2NC3c2cc(C)ccc2C)cc1 (centres undefined) | -3.7
CC(=O)Oc1ccccc1/C=C1\C=C(c2ccc(Br)cc2)OC1=O | 12
CCCCOC(=O)c1cccc(NC(=O)COc2ccc3c(C)cc(=O)oc3c2)c1 | -41.8
CCOc1ccccc1NC(=O)/C=C/c1ccc(Cl)cc1 | 11.4
NC(=O)c1ccccc1NC(=O)c1ccc(I)cc1 | 7.7
CCOC(=O)C1=CN(c2ccc(F)cc2)C=C(C(=O)OCC)C1c1cc(OC)c(OC)c(OC)c1 | -2.3
CN1CCN(Cc2c(O)ccc3cc(-c4ccccn4)c(=O)oc23)CC1 | 25.9

Compound | displacement [%]
Brc1ccc(CN2CCN(C3CCN(Cc4ccccc4)CC3)CC2)cc1 | -15.5
CS(=O)(=O)N(CC(=O)O)c1ccc(F)cc1 | 6.7
Cc1ccc(C(=O)/C=C/Nc2ccc(Cl)c(Cl)c2)cc1 | 126
Cc1ccc(S(=O)(=O)N/N=C/c2ccc(-c3ccc([N+](=O)[O-])cc3Br)o2)cc1 | 2.5
Cc1ccc(-c2[nH]n3c(=O)c4c(nc3c2C)CCCC4)cc1 | -2.2
CCCCc1c(C)nc2ccc(C(=O)O)cc2c1Cl | 1
COc1ccc(CN2CCN(C3CCN(Cc4ccccc4)CC3)CC2)cc1Br | -9.1
CC(C)OC(=O)c1ccc(NC(=O)c2cncc(Br)c2)cc1 | 12.3
O=c1/c(=C\c2cccc(OS(=O)(=O)c3cccc([N+](=O)[O-])c3)c2)sc2nc3ccccc3n12 | 101
O=C1NC(=Nc2cccnc2)S/C1=C\c1ccc(Br)cc1 | 12.1
CCOC(=O)C1=C(N)Oc2ccc3ccccc3c2C1c1ccc(Cl)cc1 (centres undefined) | -10.4
CCOc1cc(/C=c2\sc3nc4ccccc4n3c2=O)ccc1OCCOc1ccc(Br)cc1 | 19
COc1ccc2c(Cl)c(C(=O)N/N=C/c3ccccn3)sc2c1 | 7.8
O=C(Nc1cccc2ccccc12)c1cc(-c2ccco2)nc2ccccc12 | 34.2
C=CCN1C(=O)/C(=C\c2ccc(O)cc2)C(=O)NC1=S | -14.8
N#CC(C#N)=Cc1ccc(-c2ccc3c(c2)COC3=O)o1 | 109
O=C(NCC1CCCO1)/C(=C/c1ccc(-c2ccccc2Cl)o1)NC(=O)c1ccccc1 (centres undefined) | 19.7
Cc1cc(C)nc(NS(=O)(=O)c2ccc(NC(=O)CSc3ncn[nH]3)cc2)n1 | 5.3
O=C1/C(=C\Nc2cc(Cl)ccc2O)CCc2ccccc21 | 85.9
COc1cc(OC)cc(C(=O)Nc2ccc(-c3nc4cc(C)cc(C)c4o3)cc2)c1 | 55.3
CCN1CCN(CC(O)CN2CCn3c4c(c5cc(C)ccc53)CCCC42)CC1 (centres undefined) | 24.7
CCOC(=O)c1c(NC(=O)c2cccc(Cl)c2)sc(C(=O)Nc2cccc(C(F)(F)F)c2)c1C | -3.3
COc1ccc(-c2cc(C(F)(F)F)n3nc(C(=O)O)c(Cl)c3n2)cc1 | 3.2
